# NPC1 prom act = NPC1 promoter activation; Huh7 NPC1 promoter luciferase reporter, 24 h; Potency, µM (highest dose often 9.22 µM), for the others: at the top dose activation, actives largely listed as activators; 2.4% of 320,000 active; AID 485313; note: % of control where 0% means no effect; nearly all actives have a fitted effect of over 60% in size
#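 Luminescence from an NPC1 promoter-driven luciferase reporter in stably transfected Huh7 cells was measured after 24 h compound treatment at 37 °C, followed by 10 min ambient incubation with luciferase detection reagent.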
# FLuc modulator = firefly luciferase modulation, counter-screen for miR-21 project; AID 588342; P08659; Potency, µM (series often up to 57.5 µM), for the others: at the top dose activity change, negative = inhibition, usual class: inhibitors; purified FLuc, Km substrates, luminescence inhibition; 6.9% of 360,000 active;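 note: plate controls were vehicle for no effect and reference inhibitor for full effect; nearly all actives have a fitted effect of over 55% in size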
# Target sequence (P08659 whole entry, looked up): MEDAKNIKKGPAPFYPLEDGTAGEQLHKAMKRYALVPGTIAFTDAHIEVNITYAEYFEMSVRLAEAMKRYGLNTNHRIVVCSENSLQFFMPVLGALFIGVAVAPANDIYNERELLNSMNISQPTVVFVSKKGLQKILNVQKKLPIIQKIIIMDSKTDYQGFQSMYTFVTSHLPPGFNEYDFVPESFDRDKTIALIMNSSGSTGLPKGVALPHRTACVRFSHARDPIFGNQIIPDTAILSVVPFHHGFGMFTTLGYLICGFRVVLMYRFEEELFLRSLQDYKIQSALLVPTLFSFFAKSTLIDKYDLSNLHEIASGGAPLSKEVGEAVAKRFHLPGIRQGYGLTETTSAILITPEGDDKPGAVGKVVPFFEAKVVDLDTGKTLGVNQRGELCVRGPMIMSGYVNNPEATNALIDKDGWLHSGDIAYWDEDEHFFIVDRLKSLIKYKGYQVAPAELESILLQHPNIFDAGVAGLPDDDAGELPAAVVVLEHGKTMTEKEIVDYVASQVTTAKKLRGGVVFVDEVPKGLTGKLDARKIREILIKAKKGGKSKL
#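 Biochemical qHTS of compounds, final roughly 60 µM downward over six points, against 10 nM purified firefly luciferase using Km concentrations of substrates (10 uM D-luciferin, 10 uM ATP) in Tris acetate pH 7.5 buffer; luminescence output.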
# Rab9 prom act = activates the Rab9 promoter; Huh7 Rab9 promoter-luciferase reporter, luminescence, 24 h; Potency, µM (top dose mostly 9.22 µM), for inactives: top-dose activation, negative = inhibition, hits mostly activators; AID 485297; 2.8% of 320,000 active; note: % of control where 0% means no effect; nearly all actives have a fitted effect of over 60% in size
#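 Luminescence from Amplite-detected luciferase (10 minutes, ambient) reports Rab9 promoter activation. Before that, stable Rab9-luciferase Huh7 cells (1500/well, reduced-serum OP-MEM I plus 10% FBS) were exposed to compound for 24 hours at 37C.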
# ELG1 genotoxic = inducers of genotoxicity in HEK293T ELG1-luciferase cells; 1.3% of 330,000 active; HEK293T ELG1-luciferase reporter, luminescence, 16 h; Potency, µM (series often up to 46 µM), for the others: at the highest dose activity change, positive = activation, most hits filed as activators; note: % of control where 0% means no effect; nearly all actives have a fitted effect of over 60% in size
#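 Genotoxic stress is detected as increased luminescence from luciferase-tagged ELG1 in HEK293T cells, measured with ONE-Glo after a 16 hr treatment at 37 °C.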
# ELG1 DNA repair = blocks ELG1-dependent DNA repair in HEK293T cells; HEK293T ELG1-luciferase reporter, luminescence, 16 h; DNA damage induced by 5-fluorouridine; Potency, µM (top dose mostly 46.1 µM), for the others: at the top dose activity change, negative = inhibition, most hits filed as inhibitors; 2.3% of 330,000 active; AID 504467; note: % is set by controls: 0 for no effect and ±100 for the full control effect; nearly all actives have a fitted effect of over 55% in size
#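 Overnight (16 hr) co-exposure of 2,000 cells/well to 5-fluorouridine and compound at 37 °C preceded detection. Luciferase was quantified via ONE-Glo luminescence; loss of signal denotes inhibition.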
# SMN2 splice up = increases expression of the SMN2 splice variant; HEK293 SMN2-luciferase splicing reporter, luminescence, 30-36 h; 2.8% of 210,000 active; Potency, µM (series often up to 46.1 µM), inactives show at the top dose activity change, positive = activation, hits mostly activators; note: % of control where 0% means no effect; nearly all actives have a fitted effect of over 55% in size
#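 qHTS luciferase splicing reporter: luminescence rises when SMN2 exon 7 is included in transfected HEK293 cells. Compound exposure lasted 30-36 h at 37C, with 4.5 mM final sodium butyrate as control, followed by a ONE-Glo read.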
# * = called active by the depositor; ? = inconclusive; . = no result given; [ ] = remark or other dose. An excerpt weighted towards active compounds, which were near 9.4% of everything screened. Calls come from the whole dose curve; as a rule, active = well fitted curve in the direction sought with a large enough effect; inconclusive = small, poorly fitted or top-dose-only effect, or another doubt; inactive = no such curve, though single readings can be large; an effect the other way counts as inactive or inconclusive. Potency is the fitted concentration of half-maximal effect.
SMILES,NPC1 prom act,FLuc modulator,Rab9 prom act,ELG1 genotoxic,ELG1 DNA repair,SMN2 splice up
COc1ccccc1C(=O)Nc1ccc(-c2nnn(CC(=O)N3CCN(C(=O)c4ccco4)CC3)n2)cc1,-2.3%,16.9µM*,11.4%,-10.9%,-18.5%,-36.2%
CC1CN(C(=O)N2CCC(C(=O)N3CCN(c4ccccc4)CC3)CC2)c2cc(Cl)ccc2O1 (centres undefined),.,-2.4%,.,.,.,.
CC1(C)Cc2nc3scc(NC(=O)c4ccccc4)c3cc2CO1,-3.5%,10.7µM*,0.2%,1.6%,-4.9%,.
O=C(C1=C[C@H](c2coc3ccccc3c2=O)C[C@H](OCc2ccc(CO)cc2)O1)N1CCN(Cc2ccc3c(c2)OCO3)CC1,-4.4%,0.1%,-3.1%,-10.9%,13µM*,.
N/C(=N\OC(=O)Oc1ccccc1)c1cccc([N+](=O)[O-])c1,-2.6%,0.5%,-2.8%,1.4%,14.3%,13.1%
O=[N+]([O-])c1ccc(O)c(/C=N/Nc2nc3ccccc3[nH]2)c1,-34.8%,?,-37.6%,18.4µM*,?,-99.8%
O=C(Nc1cccc(-c2cn3ccsc3n2)c1)c1ccccc1,13.7%,10.7µM*,15.1%,-7.8%,?,-7.1%
Nc1nc(-c2ccccc2)c(N=Nc2cccnc2)s1,0.0%,-2.7%,-1.5%,-4.7%,6.1%,-25.4%
Cc1ccc(C)c(OCc2cc(C(=O)N3CCN(C(=O)c4ccco4)CC3)no2)c1,3.16µM*,19µM*,4.47µM*,?,?,.
Clc1ccc2ncc(-c3nnnn3-c3ccccc3)c(-c3ccccc3)c2c1,0.8%,-0.2%,-11.7%,-18.0%,-14.2%,-6.0%
CN1CCN(S(=O)(=O)c2ccc3c(c2)oc(=O)n3C)CC1,11.2%,-0.9%,2.6%,-2.2%,13.1%,.
CCC(=O)n1nc(NCc2ccc(OC)c(OC)c2)nc1NCc1ccc(OC)c(OC)c1,-4.3%,1.2%,-3.5%,-5.0%,10.3µM*,-19.6%
COc1ccc(/C=C/C(=O)Nc2ccc(-c3nnc4n3CCCCC4)cc2)c(OC)c1,4.5%,26.9µM*,1.3%,-7.3%,23.1µM*,-11.8%
Clc1ccc(-n2ncc3c(N4CCCC4)ncnc32)cc1,0.501µM*,0.338µM*,0.316µM*,0.184µM*,?,-74.9%
CCN(CC)c1cc(C)c2cc(NC(=O)/C=C/c3cc(OC)c(OC)c(OC)c3)ccc2n1,.,-10.3%,.,.,.,-66.5%
CCC(=O)Nc1ccc(C(=O)N/N=C/c2c(C)[nH]c3ccccc23)cc1,-0.5%,21.3µM*,0.0%,10.6%,0.0%,6.0%
CC(C)(C)OC(=O)N/N=C/c1cccc([N+](=O)[O-])c1,2.51µM*,6.01µM*,3.16µM*,?,?,11.2µM*
Cc1ccccc1NC(=O)c1ccc(OCC(=O)Nc2ccccc2F)cc1,-1.3%,4.4%,-0.6%,-7.3%,-8.7%,-7.3%
Cc1ccc(/C=C/C(=O)N2CCc3ccccc3C2)cc1,24.3%,10.7µM*,23.7%,?,?,0.7%
CCOc1ccccc1CNS(=O)(=O)c1cc2c(cc1C)NC(=O)CO2,.,-1.0%,.,.,.,.
O=Nc1ccc(Nc2ccccc2)cc1,.,.,.,.,.,2.8%
CC(C)CC(=O)N1CCN(c2ccc(NC(=O)c3ccco3)cc2)CC1,0.4%,0.3%,3.16µM*,2.3%,-2.2%,.
CCCCOc1ccc(C(=O)Nc2cc(C)c(OCC(=O)N3CCOCC3)c(C)c2)cc1,14.0%,2.13µM*,0.5%,-5.9%,?,-68.2%
Sc1oc(-c2ccccc2)cc1C=Nc1ccccc1,0.5%,2.13µM*,6.3%,11.6µM*,?,-21.5%
Cc1cc(C)c(/C=C/c2onc(C)c2S(=O)(=O)N2CCC(C(=O)N(C)Cc3ccccc3)CC2)c(C)c1,.,0.2%,.,.,.,.
SMILES,NPC1 prom act,FLuc modulator,Rab9 prom act,ELG1 genotoxic,ELG1 DNA repair,SMN2 splice up
COc1ccccc1/C=C/c1nc(C#N)c(N2CCCCCC2)o1,.,1.8%,.,.,.,16.9%
COc1cc(OC)c(NC(=O)CN2C(=O)CCn3nc(-c4cccn4C)cc32)cc1Cl,.,-2.1%,.,.,.,.
CN(Cc1ccccc1)c1ncnc2c1nnn2C,.,-6.9%,.,.,.,.
CCN(CC)c1ccc(-n2nc3cc(C)c(NC(=O)c4ccccc4C)cc3n2)c(C)c1,.,7.1%,.,.,.,6.31µM*
Cc1ccc(-c2nn(-c3ccccc3)cc2C(=O)Nc2ccc(C(=O)O)cc2)cc1,27.3%,1.07µM*,?,13.3%,?,17.8µM*
O=C1C2CC=CCC2C(=O)N1c1ccc(Cc2ccncc2)cc1 (centres undefined),-5.5%,-10.2%,-20.4%,-4.4%,0.1%,-86.2%
COc1ccc(CCNC(=O)Cc2c(C)c3ccc(O)c(C)c3oc2=O)cc1OC,.,1.7%,.,.,.,3.3%
CCOc1ccc2nc(NC(=O)Cn3[nH]c(=O)c4ccccc4c3=O)sc2c1,?,15.1µM*,?,?,?,.
CCOC(=O)c1c(C)[nH]c(CCC(=O)Nc2c(C)cccc2CC)c1C,.,-6.8%,.,.,.,.
CCOC(=O)C1CCN(C(=O)/C=C/c2ccccc2)CC1,1.41µM*,23.9µM*,1.12µM*,13.8%,?,11.2µM*
Cc1cccc(NC(=O)C2CCCN(S(=O)(=O)c3cnc[nH]3)C2)c1C (centres undefined),.,-3.9%,.,.,.,2.2%
COC(=O)CSc1nnc(SCc2ccccc2)s1,1.5%,19µM*,8.1%,1.7%,-5.3%,-4.0%
N#C/C(=C\c1c[nH]c2ccccc12)C(=O)NCC1CCCO1 (centres undefined),17.8%,16.9µM*,29.3%,?,?,.
N#Cc1ccc(CN2CCC3(CC2)CCN(C(=O)c2ccncc2)CC3)cc1,.,.,.,.,.,-35.9%
O=C(NNC(=S)NC(=O)c1ccco1)c1ccc(NC(=O)c2ccccc2)cc1,-1.0%,?,-5.6%,-6.2%,14.6µM*,-27.4%
CCCCNC(=O)/C(C#N)=C/c1ccc(F)cc1F,-21.2%,-17.9%,2.7%,11.4%,-4.5%,13.0%
O=C(NC1CCCC1)c1cc(-c2ccccc2O)on1,13.3%,4.78µM*,5.7%,14.6µM*,?,.
CCn1cc(C(=O)NCC2CCCO2)c(=O)c2cc(S(=O)(=O)N(C)C3CCCCC3)ccc21 (centres undefined),-3.2%,0.2%,-1.6%,-6.5%,16.4µM*,-7.9%
CCOc1ccc2c(c1)c(=O)c(C(=O)c1ccc3c(c1)OCO3)cn2Cc1ccc(F)cc1,.,1.8%,.,.,.,-4.9%
CC(C)Oc1ccc(CNS(=O)(=O)c2ccc(-c3cc(C(F)(F)F)on3)s2)cc1,.,-0.6%,.,.,.,.
COc1ccc(OCC(=O)OCc2cc(=O)n3nc(C4CCCCC4)sc3n2)cc1,.,-3.7%,.,.,.,.
CN(Cc1nccn1C)C(=O)C1CCC(=O)N(CCc2ccc(Cl)cc2)C1 (centres undefined),-1.1%,0.6%,-2.6%,5.2%,1.3%,.

# Source: PubChem
